# Tests used:
# Settings in all cases: concentration: 1 μM, replicates: in singlicate; n = 1
# [1] = tested on: ERN1
# [2] = tested on: T1, FAK
# T1 construct: gene PTK2
# [3] = tested on: FER
# [4] = tested on: FES
# [5] = tested on: FGFR1
# [6] = tested on: FGFR2
# [7] = tested on: FGFR3
# [8] = tested on: FGFR4
# [9] = tested on: FGR
# [10] = tested on: FLT1
# [11] = tested on: FLT3-autoinhibited
# [12] = tested on: FLT3
# [13] = tested on: FLT4
# [14] = tested on: FRK
# [15] = tested on: FYN
# [16] = tested on: GAK
# [17] = tested on: T2, GCN2(Kin.Dom.2,S808G)
# T2 construct: gene EIF2AK4
# [18] = tested on: GRK1
# [19] = tested on: T3, GRK2
# T3 construct: gene ADRBK1
# [20] = tested on: T4, GRK3
# T4 construct: gene ADRBK2
# 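Further: KINOMEscan kinase panel screen.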
SMILES,%Inh [1] [%],%Inh [2] [%],%Inh [3] [%],%Inh [4] [%],%Inh [5] [%],%Inh [6] [%],%Inh [7] [%],%Inh [8] [%],%Inh [9] [%],%Inh [10] [%],%Inh [11] [%],%Inh [12] [%],%Inh [13] [%],%Inh [14] [%],%Inh [15] [%],%Inh [16] [%],%Inh [17] [%],%Inh [18] [%],%Inh [19] [%],%Inh [20] [%]
CNc1ncnc2[nH]ncc12 [SKF-18355],33,0,30,0,0,0,5,0,0,0,0,0,0,0,0,0,0,29,0,0
NS(=O)(=O)c1cccc(-c2ccc3ncc(N4CCOCC4)nc3c2)c1 [GSK1535721],2,0,3,6,0,0,22,15,27,13,12,0,12,11,16,15,0,3,0,30
Cc1nnc(-c2ccc3occ(-c4ccc(C(C)O)cc4)c3c2)o1 (centres unmarked),0,0,0,17,0,16,22,19,11,16,4,0,6,10,15,0,23,0,0,12
Cc1c(Cn2c(C)nn3c(=O)cc(N4CCOC(C)C4)nc23)cccc1C(F)(F)F (centres unmarked) [GSK2344444],24,0,25,0,3,0,4,0,0,25,3,0,11,0,2,0,0,1,0,0
O=C1NC(=O)C(N2CCc3ccccc32)=C1c1cccc(Cl)c1 [SB-408010],27,0,0,31,5,15,0,0,22,11,21,0,2,0,0,10,17,53,0,0
COc1cc(Nc2nccc(N3CCC(NC(=O)c4cccc(NC(C)=O)c4)C3)n2)cc(OC)c1OC (centres unmarked) [GSK1379754],22,0,6,11,21,21,25,6,27,44,6,50,23,16,35,44,17,0,0,18
O=C(NOCC1CC1)c1ccc(F)c(F)c1Nc1ccc(I)cc1Cl,0,0,0,0,0,0,0,0,0,10,0,0,1,0,0,0,0,0,0,0
COc1ccc(Nc2ncc(C#N)c(Nc3ccccc3C(N)=O)n2)cc1N1CCN(C)CC1.Cl [GSK1558669],92,100,99.5,99.3,100,99.8,99.9,85,96.5,100,99.9,99.8,100,83,96.8,98.1,100,55,35,0
Cc1ccc(C(=O)NCC(N)=O)cc1-n1c(C)cc(OCc2ccc(F)cc2F)c(Br)c1=O,0,7,6,23,51,32,21,19,25,0,0,13,0,25,20,6,0,20,0,0
COc1cc2ncn(-c3cc(OCc4sccc4Cl)c(C(N)=O)s3)c2cc1OC [GSK448459],0,0,10,0,0,15,13,0,9,15,0,31,67,10,15,86,7,0,0,33

# — paper PMC5540273 (PLoS ONE, 2017)
